# Experimental data reported in PubChem BioAssay (EPA / NIEHS).
# Results filed as inconclusive are left out. The source made the active and inactive calls. The calls were made as follows, unless noted: active = hit-call score of the fitted dose curve at least 0.9, where 1 is the maximum; inconclusive = response in the unintended direction; inactive = score below 0.9.
# What was measured:
# [1] = molecular target: Cellular tumor antigen p53 (Homo sapiens) (UniProt P04637); assay: TOX21_p53_BLA_p2_ratio: Tox21 HCT-116 p53 Agonism Beta-lactamase Assay, Ratio, Phase 2 (AID 2283592)
# Procedure, shortened: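 Plated HCT116 p53-bla cells (4000/well) received compound after 5 h, then 16 h at 37C/5% CO2. CCF4-AM added, 2 h RT. Ratio of 460 to 530 nm emission taken as the p53 reporter signal.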
# [2] = TOX21_p53_BLA_p3_viability: Viability Assessment in the Tox21 HCT-116 p53 Agonism Beta-lactamase Assay, Phase 3 (AID 2283593)
# Procedure, shortened: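 Cellular ATP was quantified by CellTiter-Glo luminescence, read after 30 min at room temperature. Beforehand, HCT116 cells (4000/well) received compound 5 h post-seeding, 217-fold diluted from DMSO, then incubated 16 h at 37C.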
# [3] = molecular target: Cellular tumor antigen p53 (Homo sapiens) (UniProt P04637); assay: TOX21_p53_BLA_p3_ratio: Tox21 HCT-116 p53 Agonism Beta-lactamase Assay, Ratio, Phase 3 (AID 2283596)
# Procedure, shortened: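 Cells were seeded at 4000/well, rested 5 h at 37C, then dosed with DMSO compound solutions (217-fold dilution) for 16 h. CCF4-AM substrate was loaded for 2 h at room temperature, and the 460/530 nm emission ratio was fitted for gain of signal versus DMSO.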
# [4] = molecular target: Cellular tumor antigen p53 (Homo sapiens) (UniProt P04637); assay: TOX21_p53_BLA_p5_ratio: Tox21 HCT-116 p53 Agonism Beta-lactamase Assay, Ratio, Phase 5 (AID 2283599)
# Procedure, shortened: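 Beta-lactamase reporter ratio (blue 460 nm over green 530 nm, 405 nm excitation) after 2 h CCF4-AM loading, in HCT-116 cells exposed 16 h at 37 C to compounds pinned at 217-fold dilution. Increases relative to DMSO baseline scored.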
# [5] = TOX21_p53_BLA_p5_viability: Viability Assessment in the Tox21 HCT-116 p53 Agonism Beta-lactamase Assay, Phase 5 (AID 2283600)
# Procedure, shortened: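 Workflow: seed 4000 cells per well, wait 5 h, add compounds (DMSO, 217-fold dilution), incubate 16 h, load CCF4-AM 2 h, add CellTiter-Glo, read luminescence after 30 min.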
# [6] = molecular target: Cellular tumor antigen p53 (Homo sapiens) (UniProt P04637); assay: TOX21_p53_BLA_p4_ratio: Tox21 HCT-116 p53 Agonism Beta-lactamase Assay, Ratio, Phase 4 (AID 2283601)
# Procedure, shortened: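 Signal is the blue/green (460nm/530nm) ratio of cleaved versus uncleaved CCF4-AM substrate, read after 2 h substrate loading. Cells were HCT116 carrying the p53-responsive beta-lactamase reporter, dosed 16 h at 37C, 5% CO2; CellTiter-Glo measured in parallel.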
# [7] = molecular target: Thyroid hormone receptor alpha (Rattus norvegicus) + Thyroid hormone receptor beta (Rattus norvegicus) (UniProt P18113+P63059); assay: TOX21_TR_LUC_GH3_Agonist_Followup: Tox21 GH3 Thyroid Hormone Receptor Agonism Luciferase Follow-Up Assay (AID 2283939)
# Procedure, shortened: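 Agonist-mode confirmatory run: 15 concentrations (5 nM to 92 uM final) on GH3 rat pituitary cells, 24 h at 37C/5% CO2, T3 as positive control. Luminescence read with ONE-Glo after 30 min.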
# THRA (gene 7067) = THRA (gene 7067) (UniProt P10827); assay: TOX21_TRA_COA_Agonist_Followup_ratio: Tox21 Thyroid Hormone Receptor alpha Agonism through Coactivator Recruitment Follow-Up Assay, Ratio (AID 2283948; active = hit-call score of the fitted dose curve at least 0.9, where 1 is the maximum; inactive = score below 0.9)
# Procedure, shortened: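 Follow-up specificity assay in which TRα ligand-binding domain, expressed as a GST fusion, recruits a fluorescein-labelled SRC-2 peptide. Energy transfer from a terbium anti-GST antibody gives the acceptor/donor ratio, fitted upward relative to DMSO.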
# THRB (gene 7068) [8] = molecular target: THRB (gene 7068) (UniProt P10828); assay: TOX21_TRB_BLA_Agonist_Followup_ratio: Tox21 Thyroid Hormone Receptor beta Agonism Beta-lactamase (BLA) Follow-Up Assay, Ratio (AID 2283954)
# Procedure, shortened: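 Agonist mode: compounds (11-point, triplicate) incubated 18 h with HEK293T cells carrying GAL4-DBD/human TRβ-LBD and UAS-β-lactamase. Blue/green (460/530 nm) FRET ratio read after 2 h CCF4-AM loading; CellTiter-Glo viability run in the same plates.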
# THRB (gene 7068) [9] = molecular target: THRB (gene 7068) (UniProt P10828); assay: TOX21_TRB_COA_Agonist_Followup_ratio: Tox21 Thyroid Hormone Receptor beta Agonism through Coactivator Recruitment Follow-Up Assay, Ratio (AID 2283963; active = hit-call score of the fitted dose curve at least 0.9, where 1 is the maximum; inactive = score below 0.9)
# Procedure, shortened: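 Cell-free TR-FRET coactivator recruitment: GST-tagged TRβ LBD (5.0 nM) with 0.10% BSA incubated with compound, then fluorescein-SRC-2 peptide (200 nM) and Tb-anti-GST antibody (2 nM) added. 520:495 nm ratio normalized to DMSO (0%) and T3 (100%).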
# [10] = molecular target: Retinoic acid receptor RXR-alpha (Homo sapiens) (UniProt P19793); assay: TOX21_TR_RXR_BLA_Agonist_Followup_ratio: Tox21 Thyroid Hormone Receptor beta Retinoid X Receptor alpha (RXRa) Agonism Beta-lactamase (BLA) Follow-Up Assay, Ratio (AID 2283968)
# Procedure, shortened: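 Cells were first allowed to attach for 5 h, after which compounds in DMSO were pinned at 11 concentrations and incubated 16 h at 37C. LiveBLAzer CCF4-AM substrate was then added for 2 h at room temperature before reading 460 and 530 nm fluorescence.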
# [11] = ACEA_ER_AUC_viability: ACEA Biosciences xCELLigence Real-Time Cell Analysis on Estrogen Receptor Agonism for Viability (AID 2283782);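 also: hit means loss of impedance signal meaning reduced cell growth or viability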
# Procedure, shortened: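 Viability endpoint: reduced impedance area under the curve relative to DMSO, recorded by real-time electrode sensing over ~80 h of continuous exposure. Duplicate plates of T47D in hormone-depleted medium; eight concentrations, 1:4 dilutions, 100 uM maximum.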
# [12] = TOX21_TR_RXR_BLA_Agonist_Followup_viability: Viability Assessment in the Tox21 Thyroid Hormone Receptor beta Retinoid X Receptor alpha (RXRa) Agonism Beta-lactamase (BLA) Follow-Up Assay (AID 2283970)
# Procedure, shortened: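 Viability counter-screen run alongside the RXRa bla follow-up: HEK293T reporter cells were treated for 16h at 37C in stripped-serum medium, then ATP was quantified by luciferase-coupled CellTiter-Glo. Decreased signal relative to DMSO marked cytotoxicity.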
# [13] = TOX21_p53_BLA_p4_viability: Viability Assessment in the Tox21 HCT-116 p53 Agonism Beta-lactamase Assay, Phase 4 (AID 2283597);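 also: hits lower the luminescence signal meaning cytotoxicity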
# Procedure, shortened: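 Readout: ATP luminescence (CellTiter-Glo), measured 30 min after reagent addition at RT. The reagent followed a 2 h CCF4-AM incubation, and the cells had been exposed to compound for 16 h at 37C.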
# Chain of Cellular tumor antigen p53 (Homo sapiens) (P04637 whole entry, looked up): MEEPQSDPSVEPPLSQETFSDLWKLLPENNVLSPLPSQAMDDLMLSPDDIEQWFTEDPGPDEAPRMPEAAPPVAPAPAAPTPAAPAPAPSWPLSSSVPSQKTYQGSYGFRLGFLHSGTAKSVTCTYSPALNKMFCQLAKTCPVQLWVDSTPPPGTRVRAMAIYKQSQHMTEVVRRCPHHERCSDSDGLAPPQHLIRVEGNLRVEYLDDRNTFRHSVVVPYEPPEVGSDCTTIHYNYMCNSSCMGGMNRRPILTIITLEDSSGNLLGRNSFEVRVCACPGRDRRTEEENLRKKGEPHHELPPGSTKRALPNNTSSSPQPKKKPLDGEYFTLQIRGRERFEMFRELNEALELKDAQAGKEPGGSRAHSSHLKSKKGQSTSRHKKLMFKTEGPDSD
# Chain of THRB (gene 7068) (P10828 whole entry, looked up, the tested form may be a part): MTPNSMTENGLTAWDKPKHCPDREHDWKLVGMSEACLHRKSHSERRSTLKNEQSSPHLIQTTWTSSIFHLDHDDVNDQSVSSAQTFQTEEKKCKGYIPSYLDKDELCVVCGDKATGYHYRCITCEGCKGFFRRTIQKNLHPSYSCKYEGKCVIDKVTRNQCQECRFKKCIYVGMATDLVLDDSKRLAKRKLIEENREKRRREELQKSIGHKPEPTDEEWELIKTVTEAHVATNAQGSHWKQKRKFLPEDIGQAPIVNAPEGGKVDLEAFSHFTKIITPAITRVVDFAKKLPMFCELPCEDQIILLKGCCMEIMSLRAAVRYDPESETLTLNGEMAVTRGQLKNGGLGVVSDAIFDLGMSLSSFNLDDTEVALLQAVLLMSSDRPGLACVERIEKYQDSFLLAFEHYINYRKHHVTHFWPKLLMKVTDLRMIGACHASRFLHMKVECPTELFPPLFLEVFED
# Chain of Retinoic acid receptor RXR-alpha (Homo sapiens) (P19793 whole entry, looked up): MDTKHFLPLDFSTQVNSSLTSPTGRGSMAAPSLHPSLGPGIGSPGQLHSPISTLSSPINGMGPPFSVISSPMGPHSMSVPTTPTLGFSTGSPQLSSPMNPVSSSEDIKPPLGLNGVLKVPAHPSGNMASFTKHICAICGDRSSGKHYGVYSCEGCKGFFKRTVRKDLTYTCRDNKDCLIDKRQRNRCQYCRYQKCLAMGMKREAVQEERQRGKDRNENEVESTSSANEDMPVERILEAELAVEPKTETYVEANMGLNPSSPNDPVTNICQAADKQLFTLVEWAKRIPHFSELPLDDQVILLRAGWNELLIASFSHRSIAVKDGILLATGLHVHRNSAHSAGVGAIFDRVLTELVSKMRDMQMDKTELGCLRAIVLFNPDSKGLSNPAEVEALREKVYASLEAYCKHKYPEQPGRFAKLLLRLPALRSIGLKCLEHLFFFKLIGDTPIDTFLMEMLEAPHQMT
# Chain of THRA (gene 7067) (P10827 whole entry, looked up, the tested form may be a part): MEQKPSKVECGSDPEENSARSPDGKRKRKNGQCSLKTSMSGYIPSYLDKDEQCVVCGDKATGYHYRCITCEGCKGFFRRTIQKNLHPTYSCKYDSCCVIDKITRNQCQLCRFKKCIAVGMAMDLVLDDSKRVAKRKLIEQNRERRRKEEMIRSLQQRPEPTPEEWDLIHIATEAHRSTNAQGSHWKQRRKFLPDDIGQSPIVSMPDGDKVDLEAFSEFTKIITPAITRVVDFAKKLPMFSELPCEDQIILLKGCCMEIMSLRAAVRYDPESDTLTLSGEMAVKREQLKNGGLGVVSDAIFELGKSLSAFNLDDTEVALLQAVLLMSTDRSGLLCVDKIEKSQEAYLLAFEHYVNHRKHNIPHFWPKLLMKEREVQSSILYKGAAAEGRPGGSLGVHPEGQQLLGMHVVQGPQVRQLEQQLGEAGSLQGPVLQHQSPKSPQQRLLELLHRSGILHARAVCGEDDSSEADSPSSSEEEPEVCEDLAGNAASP
# Chain of Thyroid hormone receptor alpha (Rattus norvegicus) + Thyroid hormone receptor beta (Rattus norvegicus) (P63059 whole entry, looked up): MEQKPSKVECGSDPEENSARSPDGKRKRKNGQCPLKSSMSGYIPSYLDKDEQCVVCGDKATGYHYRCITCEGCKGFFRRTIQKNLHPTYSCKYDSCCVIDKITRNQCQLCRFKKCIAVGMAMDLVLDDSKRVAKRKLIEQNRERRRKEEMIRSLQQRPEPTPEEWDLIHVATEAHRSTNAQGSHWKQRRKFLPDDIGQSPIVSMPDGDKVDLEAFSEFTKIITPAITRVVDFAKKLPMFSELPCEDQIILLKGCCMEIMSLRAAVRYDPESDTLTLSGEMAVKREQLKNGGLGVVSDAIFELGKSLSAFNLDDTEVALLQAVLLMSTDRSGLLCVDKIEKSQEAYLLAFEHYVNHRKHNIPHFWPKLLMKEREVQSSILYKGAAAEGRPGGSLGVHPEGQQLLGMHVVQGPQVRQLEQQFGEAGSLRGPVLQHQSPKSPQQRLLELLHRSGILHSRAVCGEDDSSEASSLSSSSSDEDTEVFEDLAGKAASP
# Chain of Thyroid hormone receptor alpha (Rattus norvegicus) + Thyroid hormone receptor beta (Rattus norvegicus) (P18113 whole entry, looked up): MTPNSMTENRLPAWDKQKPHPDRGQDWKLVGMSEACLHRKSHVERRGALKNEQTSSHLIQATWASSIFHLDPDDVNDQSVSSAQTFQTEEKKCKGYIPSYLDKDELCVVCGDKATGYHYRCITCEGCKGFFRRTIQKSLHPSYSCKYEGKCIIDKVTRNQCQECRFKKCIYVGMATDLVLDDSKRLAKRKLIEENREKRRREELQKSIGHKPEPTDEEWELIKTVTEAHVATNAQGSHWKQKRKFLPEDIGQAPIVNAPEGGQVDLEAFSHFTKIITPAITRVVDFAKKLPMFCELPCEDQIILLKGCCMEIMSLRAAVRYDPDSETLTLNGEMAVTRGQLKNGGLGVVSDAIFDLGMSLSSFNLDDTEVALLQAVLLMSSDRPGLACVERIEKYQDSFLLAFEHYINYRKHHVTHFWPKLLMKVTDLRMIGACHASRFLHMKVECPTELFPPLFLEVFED
smiles,measurement,setting,value
O=C(O)Cc1nn(Cc2ccc(Br)cc2F)c(=O)c2ccccc12,outcome,[1],inactive
same,outcome,[2],inactive
same,outcome,[3],inactive
same,outcome,[4],inactive
same,outcome,[5],inactive
same,outcome,[6],inactive
c1csc(SSc2cccs2)c1,outcome,[1],inactive
same,outcome,[2],inactive
same,outcome,[3],inactive
same,outcome,[4],inactive
same,outcome,[6],inactive
c1ccc2sc(SSc3nc4ccccc4s3)nc2c1,outcome,[1],inactive
same,outcome,[2],inactive
same,outcome,[3],inactive
same,outcome,[4],inactive
same,outcome,[5],inactive
same,outcome,[6],inactive
CC1=C(/C=C/C(C)=C/C=C/C(C)=C/C(=O)Oc2c(C)c(C)c3c(c2C)CC[C@@](C)(CCC[C@H](C)CCC[C@H](C)CCCC(C)C)O3)C(C)(C)CCC1,outcome,[1],inactive
same,AC50,[2],42.8 µM (active)
same,outcome,[3],inactive
same,outcome,[4],inactive
same,outcome,[6],inactive
C#C[C@]1(OC(C)=O)CC[C@H]2[C@@H]3CCC4=CC(=O)CC[C@@H]4[C@H]3CC[C@@]21C,outcome,[1],inactive
same,outcome,[2],inactive
same,outcome,[3],inactive
same,outcome,[4],inactive
same,outcome,[6],inactive
NCC(=O)CCC(=O)O,outcome,[1],inactive
same,outcome,[2],inactive
same,outcome,[3],inactive
same,outcome,[4],inactive
same,outcome,[5],inactive
same,outcome,[6],inactive
same,AC50,[7],13.1 µM (active)
same,outcome,THRA (gene 7067),inactive
same,outcome,THRB (gene 7068) [8],inactive
same,outcome,THRB (gene 7068) [9],inactive
same,outcome,[10],inactive
O=Cc1c(Cl)cccc1Cl,outcome,[1],inactive
same,outcome,[2],inactive
same,outcome,[3],inactive
same,outcome,[4],inactive
same,outcome,[5],inactive
same,outcome,[6],inactive
Nc1ncnc2c1ncn2[C@@H]1O[C@H](CO)[C@@H](O)[C@H]1O,outcome,[1],inactive
same,outcome,[2],inactive
same,outcome,[3],inactive
same,outcome,[4],inactive
same,outcome,[5],inactive
same,outcome,[6],inactive
CCCOC(=O)c1ccccc1,outcome,[1],inactive
same,outcome,[2],inactive
same,outcome,[3],inactive
same,outcome,[4],inactive
same,outcome,[5],inactive
same,outcome,[6],inactive
Cc1cc(O)c2c(c1)C(=O)c1cccc(O)c1C2=O,outcome,[1],inactive
same,outcome,[2],inactive
same,outcome,[3],inactive
same,outcome,[4],inactive
same,outcome,[5],inactive
same,outcome,[6],inactive
COc1cc2c3cc1Oc1cc(ccc1O)C[C@@H]1c4c(cc(OC)c(O)c4Oc4ccc(cc4)C[C@@H]3N(C)CC2)CC[N+]1(C)C,outcome,[1],inactive
same,outcome,[2],inactive
same,outcome,[3],inactive
same,outcome,[4],inactive
same,outcome,[5],inactive
same,outcome,[6],inactive
CN(CCCN1c2ccccc2CCc2ccccc21)CC(=O)c1ccc(Cl)cc1,outcome,[1],inactive
same,outcome,[2],inactive
same,outcome,[3],inactive
same,outcome,[4],inactive
same,outcome,[6],inactive
CCCCCCCC(=O)Oc1c(Br)cc(C#N)cc1Br,AC50,[1],67.3 µM (active)
same,outcome,[2],inactive
same,outcome,[3],inactive
same,outcome,[4],inactive
same,outcome,[6],inactive
N=c1nc(N2CCCCC2)cc(N)n1O,outcome,[1],inactive
same,outcome,[2],inactive
same,outcome,[3],inactive
same,outcome,[4],inactive
same,outcome,[6],inactive
CC(=O)N(CC(O)CN(C(C)=O)c1c(I)c(C(=O)NCC(O)CO)c(I)c(C(=O)NCC(O)CO)c1I)c1c(I)c(C(=O)NCC(O)CO)c(I)c(C(=O)NCC(O)CO)c1I (configuration not stated),outcome,[1],inactive
same,outcome,[2],inactive
same,outcome,[3],inactive
same,outcome,[4],inactive
same,outcome,[6],inactive
NCCN1CCOCC1,outcome,[11],inactive
CCC(C)c1cc(C(C)(C)C)c(O)c(C(C)(C)C)c1 (configuration not stated),outcome,[7],inactive
same,outcome,THRA (gene 7067),inactive
same,outcome,THRB (gene 7068) [8],inactive
same,outcome,THRB (gene 7068) [9],inactive
same,outcome,[10],inactive
same,outcome,[12],inactive
CC1=C(/C=C/C(C)=C\C=C\C(C)=C\C(=O)O)C(C)(C)CCC1,outcome,[12],inactive
Cc1cccc2sc(N)nc12,outcome,[1],inactive
same,outcome,[2],inactive
same,outcome,[13],inactive
same,outcome,[4],inactive
same,outcome,[5],inactive
same,outcome,[6],inactive
CN1[C@@H]2CCC[C@H]1CC(NC(=O)c1nn(C)c3ccccc13)C2 (some centres not stated),outcome,[1],inactive
same,outcome,[2],inactive
same,outcome,[13],inactive
same,outcome,[5],inactive
c1ccc(SSc2ccccc2)cc1,outcome,[1],inactive
same,outcome,[2],inactive
same,outcome,[13],inactive
same,outcome,[4],inactive
same,outcome,[6],inactive
CCCCCCCCCCCCCCCCCCCl,outcome,[1],inactive
same,outcome,[2],inactive
same,outcome,[13],inactive
same,outcome,[4],inactive
same,outcome,[5],inactive
same,outcome,[6],inactive
CCO[Si](CC(C)C)(OCC)OCC,outcome,[1],inactive
same,outcome,[2],inactive
same,outcome,[13],inactive
same,outcome,[4],inactive
same,outcome,[6],inactive
C[C@@H](CN1CC(=O)NC(=O)C1)N1CC(=O)NC(=O)C1,outcome,[1],inactive
same,outcome,[2],inactive
same,outcome,[13],inactive
same,outcome,[5],inactive
C=C(C)CC(C)(C)C,outcome,[1],inactive
same,outcome,[2],inactive
same,outcome,[13],inactive
same,outcome,[4],inactive
same,outcome,[5],inactive
same,outcome,[6],inactive
